According to PubChem BioAssay (NCATS):
Records with an inconclusive call do not appear. The source made the active and inactive calls. Unless noted, calls follow the shape of the dose curve; as a rule, active = well fitted curve in the direction sought with a large enough effect; inconclusive = small, poorly fitted or top-dose-only effect, or another doubt; inactive = no such curve, though single readings can be large; an effect the other way counts as inactive or inconclusive.

Tests used:
[1] = biological target: Lysosomal acid glucosylceramidase (Homo sapiens) (UniProt P04062); experiment: Glucocerebrosidase-p2 (AID 348; in the data active = potency below about 10 µM; also: potency is read from the fitted curve at half-maximal effect); conditions: purified GBA, blue fluorogenic substrate, 40 min
Chain of Lysosomal acid glucosylceramidase (Homo sapiens) (P04062 whole entry, looked up): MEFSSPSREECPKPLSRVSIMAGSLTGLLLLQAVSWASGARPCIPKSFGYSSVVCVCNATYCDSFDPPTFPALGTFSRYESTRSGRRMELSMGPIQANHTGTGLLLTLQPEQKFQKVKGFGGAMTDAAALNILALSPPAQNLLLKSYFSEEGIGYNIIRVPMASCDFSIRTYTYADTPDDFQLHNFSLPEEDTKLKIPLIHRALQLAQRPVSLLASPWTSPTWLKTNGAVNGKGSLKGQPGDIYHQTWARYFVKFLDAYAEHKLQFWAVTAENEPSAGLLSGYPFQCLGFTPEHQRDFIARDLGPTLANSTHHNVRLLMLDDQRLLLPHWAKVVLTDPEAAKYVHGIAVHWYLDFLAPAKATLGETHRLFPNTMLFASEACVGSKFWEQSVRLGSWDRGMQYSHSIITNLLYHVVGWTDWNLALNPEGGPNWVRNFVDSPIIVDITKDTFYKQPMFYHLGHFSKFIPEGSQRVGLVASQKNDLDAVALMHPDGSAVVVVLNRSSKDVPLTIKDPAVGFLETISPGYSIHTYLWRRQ
Method in brief: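 Normal human glucocerebrosidase (0.2 nM) with blue fluorogenic substrate (80 uM final) in citrate/phosphate pH 5.9 with 10mM sodium taurocholate, 0.01% tween-20; 40 min RT, NaOH/glycine stop; fluorescence Ex 365/Em 440; AC50 from a titration from 0.6 nM upwards.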

[2] = AP1 Signaling Pathway (AID 357; active = well fitted curve in either direction with a large enough effect, not every such curve was filed as active;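 also: ME-180 reporter cells stimulated with EGF at its EC50 level; % is scaled to controls: 0 for no effect and ±100 for the full control effect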); conditions: ME-180 AP-1-bla reporter, EGF-induced, beta-lactamase ratio, 5 h; at 7.69 µM (top of the series) unless noted
Method in brief: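 Cells are seeded overnight, exposed to compound titrations and an EC50 level of EGF for 5 hours at 37 °C, then loaded with CCF4 dye for 2.5 hours. Beta-lactamase activity under the AP-1 element is read as a blue/green ratio.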

[3] = biological target: Cytochrome P450 1A2 (Homo sapiens) (UniProt P05177); experiment: p450-cyp1a2 (AID 410; calls by dose curve; also: potency is read from the fitted curve at half-maximal effect); conditions: recombinant CYP1A2, luciferin-ME demethylation, luminescence; series mostly up to 57 µM
Chain of Cytochrome P450 1A2 (Homo sapiens) (P05177 whole entry, looked up): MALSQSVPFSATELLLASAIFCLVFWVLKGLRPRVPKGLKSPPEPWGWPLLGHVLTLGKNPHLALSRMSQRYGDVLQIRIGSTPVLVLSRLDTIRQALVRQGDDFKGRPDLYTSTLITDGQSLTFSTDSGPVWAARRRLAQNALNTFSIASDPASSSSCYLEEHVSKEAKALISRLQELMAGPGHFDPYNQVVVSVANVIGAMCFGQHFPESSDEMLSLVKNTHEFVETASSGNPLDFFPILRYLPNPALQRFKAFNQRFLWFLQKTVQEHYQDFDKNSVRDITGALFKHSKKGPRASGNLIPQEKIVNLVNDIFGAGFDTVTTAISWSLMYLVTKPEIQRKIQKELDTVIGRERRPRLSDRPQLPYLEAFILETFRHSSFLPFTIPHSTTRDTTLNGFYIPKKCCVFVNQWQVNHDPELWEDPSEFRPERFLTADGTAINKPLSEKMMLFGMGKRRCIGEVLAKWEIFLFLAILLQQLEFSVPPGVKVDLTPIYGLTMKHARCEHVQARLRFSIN
Method in brief: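 20nM CYP1A2, 100uM Luciferin-ME (=Km), 100mM KPO4; cpd 10 min RT; +NADPH regen, 60 min RT; stop/detect 20 min; luminescence. Normalized to furafylline 57 uM = full inhibition.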

[4] = NFAT Signaling Pathway (AID 444; active = well fitted curve in either direction with a large enough effect, not every such curve was filed as active;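 also: carbachol stimulus at about its EC50 of 1 µM final; % is scaled to controls: 0 for no effect and ±100 for the full control effect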); conditions: Jurkat NFAT-bla M1, carbachol, beta-lactamase ratio, 5 h; at 7.69 µM (top of the series) unless noted
Method in brief: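 Jurkat cells carrying an NFAT-driven β-lactamase reporter and co-transfected muscarinic M1 receptor were treated with compound plus carbachol (1 uM final, an EC50 level) for 5 h at 37 °C. CCF4 loading followed for 1 h at RT; 460/530 nm ratio gave %activity.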

[5] = Stat Signaling Pathway (AID 446; active = well fitted curve in either direction with a large enough effect, not every such curve was filed as active;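 also: ME-180 cervical cancer cells given 40 pM IL-6 alongside compound; SIE-controlled beta-lactamase reporter measured as 460/530 nm FRET emission ratio; % is scaled to controls: 0 for no effect and ±100 for the full control effect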); conditions: ME-180 SIE beta-lactamase reporter, IL-6 stimulated, 5 h; at 7.69 µM (top of the series) unless noted
Method in brief: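 Overnight-plated ME-180 cells bearing a STAT Inducible Element beta-lactamase reporter; 5 h co-exposure to compound and 40 pM IL-6; values normalized to 300 pM IL-6 and 125 nM JAK inhibitor controls.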

[6] = biological target: Glucocorticoid receptor (Homo sapiens) (UniProt P04150); experiment: GR-EFC Redistribution (AID 451; calls by dose curve; also: potency is read from the fitted curve at half-maximal effect); conditions: CHO-K1 GR-EFC translocation, beta-gal luminescence, 2 h
Chain of Glucocorticoid receptor (Homo sapiens) (P04150 whole entry, looked up, the tested form may be a part): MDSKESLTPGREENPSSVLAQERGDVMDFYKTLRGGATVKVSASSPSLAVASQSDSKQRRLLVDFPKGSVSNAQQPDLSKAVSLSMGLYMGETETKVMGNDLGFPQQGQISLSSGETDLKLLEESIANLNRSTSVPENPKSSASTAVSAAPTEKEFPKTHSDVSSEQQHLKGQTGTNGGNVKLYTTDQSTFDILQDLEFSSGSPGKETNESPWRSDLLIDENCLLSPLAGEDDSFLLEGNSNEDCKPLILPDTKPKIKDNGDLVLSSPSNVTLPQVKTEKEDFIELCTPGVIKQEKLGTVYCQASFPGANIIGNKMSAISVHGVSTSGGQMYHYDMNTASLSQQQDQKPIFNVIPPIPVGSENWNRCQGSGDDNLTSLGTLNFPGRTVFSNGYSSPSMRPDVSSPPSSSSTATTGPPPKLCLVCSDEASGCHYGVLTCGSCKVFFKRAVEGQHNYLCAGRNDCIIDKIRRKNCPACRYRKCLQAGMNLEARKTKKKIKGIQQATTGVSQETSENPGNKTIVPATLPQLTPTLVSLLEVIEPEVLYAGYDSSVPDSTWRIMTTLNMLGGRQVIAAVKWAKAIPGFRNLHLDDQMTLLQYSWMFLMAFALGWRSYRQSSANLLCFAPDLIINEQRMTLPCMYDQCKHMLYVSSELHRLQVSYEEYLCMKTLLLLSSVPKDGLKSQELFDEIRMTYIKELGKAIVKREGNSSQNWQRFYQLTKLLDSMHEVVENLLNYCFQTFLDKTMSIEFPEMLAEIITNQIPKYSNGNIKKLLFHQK
Method in brief: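 CHO-K1 cells stably expressing nuclear-localized β-gal enzyme acceptor and GR fused C-terminally to the enzyme donor fragment; ligand-driven nuclear translocation restores β-gal by complementation. Compounds titrated up to 46 uM final, 2 h at 37 °C; luminescence read.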

[7] = biological target: Mitogen-activated protein kinase 10 (Mus musculus) (UniProt Q61831); experiment: JNK3 AlphaScreen Assay (AID 530; active = well fitted curve in either direction with a large enough effect, not every such curve was filed as active;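 also: kinase came from lysate of stimulated human HepG2 cells; signal reports phosphorylation of biotinylated GST-cJun 1-79 at Ser73 with 10 µM ATP; % is scaled to controls: 0 for no effect and ±100 for the full control effect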); conditions: JNK3 lysate, c-Jun phosphorylation; series mostly up to 57.1 µM
Method in brief: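 Biotinylated GST-cJun(1-79) served as substrate for JNK3 in HepG2 lysates stimulated with IL-1beta and TNF-alpha. ATP was 10 uM final, pH 7.6. Ser73 phosphorylation was quantified by AlphaScreen (680 nm excitation).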

[8] = biological target: 3',5'-cyclic-AMP phosphodiesterase 4B (Homo sapiens) (UniProt Q07343); experiment: qHTS Assay for Inhibitors of PDE-IV (AID 607; active = well fitted activation curve with a large enough effect in the main read-out, with a control signal flat, not every such curve was filed as active; also: % of control where 0% means no effect); conditions: HEK293 ACTOne CNG channel cells, membrane potential fluorescence; series mostly up to 22.9 µM
Chain of 3',5'-cyclic-AMP phosphodiesterase 4B (Homo sapiens) (Q07343 whole entry, looked up): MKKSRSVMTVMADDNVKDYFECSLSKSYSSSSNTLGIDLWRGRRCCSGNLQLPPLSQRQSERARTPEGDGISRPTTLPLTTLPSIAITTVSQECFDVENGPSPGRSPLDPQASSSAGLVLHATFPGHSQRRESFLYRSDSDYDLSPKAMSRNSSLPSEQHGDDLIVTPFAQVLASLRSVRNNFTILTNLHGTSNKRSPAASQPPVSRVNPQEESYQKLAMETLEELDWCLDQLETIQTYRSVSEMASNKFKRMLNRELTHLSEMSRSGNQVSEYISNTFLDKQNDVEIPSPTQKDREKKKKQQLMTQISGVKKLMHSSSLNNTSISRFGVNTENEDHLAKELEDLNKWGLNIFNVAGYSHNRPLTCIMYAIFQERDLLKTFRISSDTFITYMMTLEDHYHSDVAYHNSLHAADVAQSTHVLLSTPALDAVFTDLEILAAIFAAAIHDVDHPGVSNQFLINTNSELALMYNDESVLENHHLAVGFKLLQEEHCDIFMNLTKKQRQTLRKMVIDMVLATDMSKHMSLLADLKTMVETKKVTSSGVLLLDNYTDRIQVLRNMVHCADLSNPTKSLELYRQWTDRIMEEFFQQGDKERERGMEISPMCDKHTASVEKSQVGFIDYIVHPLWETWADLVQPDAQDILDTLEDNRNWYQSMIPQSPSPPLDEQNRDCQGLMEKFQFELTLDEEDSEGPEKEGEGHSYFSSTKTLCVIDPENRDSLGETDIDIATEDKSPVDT
Method in brief: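 Live HEK293 cells with a modified cyclic nucleotide-gated (CNG) channel report intracellular cAMP via membrane-potential dye fluorescence (ex 535/em 590 nm). Endogenous PDE-IV was targeted. Compounds were tested at up to 22.9 uM final; RO 20-1724 100 uM served as control.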

[9] = biological target: Cytochrome P450 2C9 (Homo sapiens) (UniProt P11712); experiment: qHTS Assay for Inhibitors and Substrates of Cytochrome P450 2C9 (AID 883); conditions: recombinant CYP2C9, luciferin-H luminescence, 60 min; series mostly up to 57.1 µM; also: % is scaled to controls: 0 for no effect and ±100 for the full control effect; nearly all actives have a fitted effect of over 60% in size
Chain of Cytochrome P450 2C9 (Homo sapiens) (P11712 whole entry, looked up): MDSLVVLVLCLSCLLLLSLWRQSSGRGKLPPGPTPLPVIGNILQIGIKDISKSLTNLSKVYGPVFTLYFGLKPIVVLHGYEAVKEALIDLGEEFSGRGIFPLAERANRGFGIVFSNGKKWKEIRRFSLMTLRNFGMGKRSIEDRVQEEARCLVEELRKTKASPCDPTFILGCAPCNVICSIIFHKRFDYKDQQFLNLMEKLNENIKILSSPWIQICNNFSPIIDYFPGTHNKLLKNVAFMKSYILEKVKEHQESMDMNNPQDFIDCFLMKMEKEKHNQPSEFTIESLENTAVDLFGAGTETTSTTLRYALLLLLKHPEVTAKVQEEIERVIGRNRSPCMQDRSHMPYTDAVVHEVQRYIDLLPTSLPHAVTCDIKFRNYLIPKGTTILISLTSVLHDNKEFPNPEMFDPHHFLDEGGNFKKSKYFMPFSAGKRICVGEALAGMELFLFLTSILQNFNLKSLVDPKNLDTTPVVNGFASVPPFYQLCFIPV
Method in brief: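 CYP2C9 deoxyluciferin hydroxylation, 37C, 60 min with NADPH regeneration; 10nM enzyme, 100uM Luciferin-H (KM). Glo detection reagent stopped reaction; luminescence normalized to sulphaphenazole (57uM) full inhibition.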

[10] = qHTS Assay for Lipid Storage Modulators (AID 1519; calls by dose curve); conditions: Drosophila S3 cells, BODIPY lipid droplet/cell ratio, laser cytometry, cells loaded with oleic acid; for activity change, negative = inhibition: at 57.5 µM (top of the series)
Method in brief: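 Cells seeded at 5,000 per well were treated with compounds over a concentration series and loaded with oleic acid (400 uM, as added). Lipid droplet fluorescence (488 nm excitation, 500-530 nm channel) was read by laser-scanning cytometry and normalized to 20 uM Triacsin C.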

[11] = biological target: Dual specificity protein kinase CLK4 (Homo sapiens) (UniProt Q9HAZ1); experiment: qHTS Assay for Inhibitors of CDC-like Kinase 4 (Kinase-Glo Assay) (AID 1770); conditions: recombinant Clk4, Kinase-Glo ATP depletion luminescence; series mostly up to 66.7 µM; also: nearly all actives have a fitted effect of over 65% in size; also: potency is read from the fitted curve at half-maximal effect
Chain of Dual specificity protein kinase CLK4 (Homo sapiens) (Q9HAZ1 whole entry, looked up): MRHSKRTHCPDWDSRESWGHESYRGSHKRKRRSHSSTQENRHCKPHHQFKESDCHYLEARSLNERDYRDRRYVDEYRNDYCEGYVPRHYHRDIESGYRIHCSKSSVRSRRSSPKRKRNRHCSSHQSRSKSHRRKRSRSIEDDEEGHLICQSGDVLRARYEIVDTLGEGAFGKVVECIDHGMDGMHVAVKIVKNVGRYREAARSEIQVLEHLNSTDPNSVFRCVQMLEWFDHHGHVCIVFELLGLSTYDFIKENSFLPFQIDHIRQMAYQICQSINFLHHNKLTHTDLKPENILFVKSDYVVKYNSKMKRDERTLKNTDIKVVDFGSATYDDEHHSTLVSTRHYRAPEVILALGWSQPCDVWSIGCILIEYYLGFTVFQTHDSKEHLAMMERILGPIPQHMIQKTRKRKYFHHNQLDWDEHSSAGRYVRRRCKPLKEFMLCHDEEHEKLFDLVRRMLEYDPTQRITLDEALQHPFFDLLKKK
Method in brief: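 Clk4 25 nM, RS peptide 100 uM, ATP 1 uM, pH 7.5 Tris, 10 mM MgCl2, 2.5 mM DTT; 4.5 h RT; ATP depletion read by Kinase-Glo luminescence.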

[12] = biological target: Dual specificity protein kinase CLK4 (Homo sapiens) (UniProt Q9HAZ1); experiment: qHTS Assay for Inhibitors of CDC-like Kinase 4 (ADP-Glo Assay) (AID 1771); conditions: recombinant CLK4, ADP-Glo luminescence; series mostly up to 80 µM; also: nearly all actives have a fitted effect of over 70% in size; also: potency is read from the fitted curve at half-maximal effect
Method in brief: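 25 nM Clk4, 100 uM RS peptide, 1 uM ATP (final); 2 mM MgCl2, 0.5 mM EGTA, 2.5 mM DTT, 0.01% Triton X-100; 1 hr RT. ADP-Glo readout: ATP depletion 45 min, conversion/luciferase 30 min, luminescence.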

[13] = biological target: Ubiquitin carboxyl-terminal hydrolase 1 (Homo sapiens) (UniProt O94782); experiment: Inhibitors of USP1/UAF1: Pilot qHTS (AID 504865); conditions: purified USP1/UAF1, Ub-rhodamine cleavage fluorescence; series mostly up to 54.9 µM;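 also: rhodamine fluorescence freed from ubiquitin-rhodamine substrate followed over time; top concentration of the series differs between compounds; % is scaled to controls: 0 for no effect and ±100 for the full control effect; nearly all actives have a fitted effect of over 35% in size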
Chain of Ubiquitin carboxyl-terminal hydrolase 1 (Homo sapiens) (O94782 whole entry, looked up): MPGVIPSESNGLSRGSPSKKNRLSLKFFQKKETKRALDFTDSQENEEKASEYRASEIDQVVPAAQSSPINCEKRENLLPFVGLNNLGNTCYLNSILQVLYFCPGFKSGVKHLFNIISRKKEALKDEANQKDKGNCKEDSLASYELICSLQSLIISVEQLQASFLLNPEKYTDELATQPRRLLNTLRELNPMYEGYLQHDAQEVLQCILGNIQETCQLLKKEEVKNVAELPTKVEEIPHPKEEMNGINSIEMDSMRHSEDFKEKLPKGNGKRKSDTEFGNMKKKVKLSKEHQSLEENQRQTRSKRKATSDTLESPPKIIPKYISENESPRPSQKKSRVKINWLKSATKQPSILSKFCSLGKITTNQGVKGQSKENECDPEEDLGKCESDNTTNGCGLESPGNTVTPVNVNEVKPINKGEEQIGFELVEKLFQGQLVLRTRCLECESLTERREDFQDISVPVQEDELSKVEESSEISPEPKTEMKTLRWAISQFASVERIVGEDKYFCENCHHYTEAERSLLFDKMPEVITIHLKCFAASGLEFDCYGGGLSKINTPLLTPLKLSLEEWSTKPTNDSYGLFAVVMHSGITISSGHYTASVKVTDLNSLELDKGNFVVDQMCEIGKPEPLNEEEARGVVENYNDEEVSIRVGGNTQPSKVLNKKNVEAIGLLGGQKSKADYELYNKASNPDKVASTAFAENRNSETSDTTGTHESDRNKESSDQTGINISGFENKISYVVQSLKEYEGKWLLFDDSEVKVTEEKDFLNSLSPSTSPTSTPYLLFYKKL
Method in brief: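 Enzyme-free wells gave the negative control, while test wells held 1nM USP1/UAF1 preincubated with compound for 15 min at room temperature. Ub-Rho at 150nM final started the reaction, and fluorescence at 480/540 nm was recorded kinetically.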

[14] = Primary qHTS for small molecule stabilizers of the endoplasmic reticulum resident proteome: Secreted ER Calcium Modulated Protein (SERCaMP) assay (AID 1508630); conditions: SH-SY5Y GLuc-SERCaMP (Gaussia luciferase released on ER calcium loss) secretion, thapsigargin, luminescence; series mostly up to 38.4 µM; also: % is scaled to controls: 0 for no effect and ±100 for the full control effect
Method in brief: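 The SH-SY5Y reporter protocol was run at 3 concentrations up to 38.3 uM (primary) or 11 concentrations (follow-up): 16 h compound, 100 nM thapsigargin for 4 h, then extracellular luciferase luminescence.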

[15] = biological target: Glucocorticoid receptor (Homo sapiens) (UniProt P04150); experiment: GR-GFP Redistribution (AID 450;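 active = compounds whose dose series gives a full or clear partial fitted curve of increased nuclear translocation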; also: potency is read from the fitted curve at half-maximal effect); conditions: U2OS GR-GFP nuclear translocation, laser cytometry, 2 h
[16] = biological target: Cytochrome P450 3A4 (Homo sapiens) (UniProt P08684); experiment: qHTS Assay for Inhibitors and Substrates of Cytochrome P450 3A4 (AID 884); conditions: recombinant CYP3A4, Luciferin-PPXE luminescence; series mostly up to 57.1 µM; also: nearly all actives have a fitted effect of over 50% in size; also: potency is read from the fitted curve at half-maximal effect
Chain of Cytochrome P450 3A4 (Homo sapiens) (P08684 whole entry, looked up): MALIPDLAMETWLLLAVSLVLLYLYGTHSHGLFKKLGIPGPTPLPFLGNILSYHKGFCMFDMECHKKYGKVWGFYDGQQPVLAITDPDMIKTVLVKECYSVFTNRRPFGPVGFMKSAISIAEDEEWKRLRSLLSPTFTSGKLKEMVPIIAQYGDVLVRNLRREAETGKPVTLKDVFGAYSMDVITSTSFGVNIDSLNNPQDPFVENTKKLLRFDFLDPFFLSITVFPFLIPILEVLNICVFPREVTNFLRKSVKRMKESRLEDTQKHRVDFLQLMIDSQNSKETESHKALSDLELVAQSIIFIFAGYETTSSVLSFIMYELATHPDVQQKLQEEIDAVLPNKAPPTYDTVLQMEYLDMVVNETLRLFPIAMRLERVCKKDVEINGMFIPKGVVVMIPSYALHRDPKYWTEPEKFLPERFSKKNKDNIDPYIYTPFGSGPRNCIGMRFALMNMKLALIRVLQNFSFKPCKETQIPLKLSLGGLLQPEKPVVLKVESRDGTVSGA
Method in brief: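 Luminescent readout of luciferin produced by CYP3A4 (20 nM) dealkylation of Luciferin-PPXE, 25 uM (its KM). NADPH-driven reaction ran 60 min at RT after 10 min compound preincubation; data scaled to 57 uM ketoconazole as 100% inhibition.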

[17] = biological target: Cytochrome P450 3A4 (Homo sapiens) (UniProt P08684); experiment: qHTS Assay for Activators of Cytochrome P450 3A4 (AID 885); conditions: recombinant CYP3A4, Luciferin-PPXE luminescence, 60 min; series mostly up to 57.1 µM; also: nearly all actives have a fitted effect of over 65% in size
Method in brief: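 Using 20nM recombinant human CYP3A4 in potassium phosphate (200mM), substrate Luciferin-PPXE at 25uM, luminescent luciferin detection followed a 60-min RT NADPH reaction; data scaled to 57 uM ketoconazole.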

[18] = biological target: Dual specificity protein kinase CLK4 (Homo sapiens) (UniProt Q9HAZ1); experiment: qHTS Assay for Inhibitors of CDC-like Kinase 4 (ADP-FP Assay) (AID 1795); conditions: Transcreener ADP fluorescence polarization; series mostly up to 50 µM;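 also: recombinant human CLK4 phosphorylating RS repeat peptide at 1 µM ATP; % is scaled to controls: 0 for no effect and ±100 for the full control effect; nearly all actives have a fitted effect of over 60% in size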
Method in brief: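 Kinase activity was followed as ADP output, converted from fluorescence polarization with a calibration curve. Reactions ran one hour at low ATP (1 uM) with RS peptide substrate.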

[19] = qHTS Assay for Identification of Small Molecule Agonists for Hypoxia Response Element Signaling Pathway (AID 914; active = well fitted activation curve with a large enough effect in the signal ratio, with a control signal flat, not every such curve was filed as active; the % refers to the signal ratio; also: % of control where 0% means no effect); conditions: ME-180 (cervical carcinoma) HRE-bla reporter, beta-lactamase ratio, CoCl2, 17 h; activation: stronger effect = higher value
Method in brief: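 Compounds in a titration series were added to ME-180 reporter cells alongside an EC50 level of CoCl2. After 17 hours, beta-lactamase activity was read as the 460nm/530nm emission ratio of CCF4, giving AC50 values.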

[20] = measured here: cell count channel max response
[21] = measured here: lipid channel max response

Cc1noc(C)c1-c1cc(NCc2cccnc2)ncn1
6.22%: max response [10, 21]
active: Potency [3] 1 µM | Potency [11] 15.8 µM | Potency [12] 22.4 µM
inactive: Potency [1] > 11.4 µM | activity change, negative = inhibition [2] 2.04% | activity change, negative = inhibition [4] -0.73% | activity, negative = inhibition [5] 8.46% | Potency [6] > 46 µM | outcome [7] | Potency [8] | activity change, negative = inhibition [9] 9.31% [at 2.29 µM] | activity change, negative = inhibition [10] 2.28% | Potency [13] | Potency [14]
5.59%: max response [10, 20]

CC(=O)NCCNc1ncncc1-c1ccc(N(C)C)cc1
active: Potency [3] 6.31 µM | Potency [16] 2 µM
inactive: activity change, negative = inhibition [2] -11.6% | activity change, negative = inhibition [4] 9.49% | activity, negative = inhibition [5] 9.91% | Potency [15] > 46 µM | Potency [6] > 46 µM | outcome [7] | Potency [8] | Potency [17] | activity change, negative = inhibition [10] -9.91% | Potency [11] | Potency [12] | Potency [18] | Potency [13] | Potency [14]
8.09%: max response [10, 21]
25.7%: max response [10, 20]

COc1cccc(Nc2ncc3nc(C)c(=O)n(C4CC4)c3n2)c1
inactive: Potency [1] > 11.4 µM | activity change, negative = inhibition [2] -16.4% | activity change, negative = inhibition [4] 5.07% | activity, negative = inhibition [5] -13.4% | Potency [15] > 9.22 µM | Potency [6] > 46 µM | outcome [7] | Potency [8] | Potency [17] | activation [19] -3.86% | activity change, negative = inhibition [10] -5.91% | Potency [13] | Potency [14]
-1.52%: max response [10, 20]
active: Potency [3] 1.26 µM | Potency [16] 6.31 µM | Potency [11] 12.6 µM | Potency [12] 11.2 µM
-13.2%: max response [10, 21]

CN1CCN(c2ncc3nc(-c4ccc(Cl)cc4)c(=O)n(Cc4cccs4)c3n2)CC1
19.7%: max response [10, 20]
16.2%: max response [10, 21]
inactive: Potency [1] > 11.4 µM | Potency [15] > 9.22 µM | Potency [6] > 46 µM | Potency [8] | Potency [16] | activity change, negative = inhibition [10] 0.387% | Potency [11] | Potency [12] | Potency [13] | Potency [14]
active: activity change, negative = inhibition [2] 140% [activator] | Potency [3] 10 µM

CN(C)c1ccc(-c2ccc3ncnc(N(C)C)c3c2)cc1
9.5%: max response [10, 20]
inactive: Potency [1] > 11.4 µM | activity change, negative = inhibition [2] -10.3% | activity change, negative = inhibition [4] -14.1% | activity, negative = inhibition [5] -0.741% | Potency [15] > 46 µM | Potency [6] > 46 µM | outcome [7] | Potency [8] | Potency [17] | activity change, negative = inhibition [10] 1.7% | Potency [13] | Potency [14]
active: Potency [3] 0.158 µM | Potency [16] 6.31 µM | Potency [11] 3.55 µM | Potency [12] 8.91 µM
8.94%: max response [10, 21]
